Source: PubChem BioAssay (EPA / NIEHS)
Records with an inconclusive call do not appear. The source made the active and inactive calls. How the source made its calls: active means hit-call score of the fitted dose curve at least 0.9, where 1 is the maximum; inconclusive means response in the unintended direction; inactive means score below 0.9.

What follows are compounds tested against human Thyroid Receptor alpha (THRa1), THRA (gene 7067) (UniProt P10827) (assay: ATG_THRa1_TRANS: Attagene TRANS-FACTORIAL HepG2 Assay for human Thyroid Receptor alpha (THRa1) (AID 2283014)).
Description: ATG_TRANS is a cell-based, multiplexed-readout assay that uses HepG2, a human liver cell line, with measurements taken at 24 hours after chemical dosing in a 24-well plate.ATG_THRa1_TRANS is one of 30 assay component(s) measured or calculated from the ATG_TRANS assay. It is designed to make measurements of mRNA induction, a form of inducible reporter, as detected with fluorescence intensity signals by Reverse transcription polymerase chain reaction (RT-PCR) and Capillary electrophoresis technology.Data from the assay component ATG_THRa1_TRANS was analyzed into 1 assay endpoint. This assay endpoint, ATG_THRa1_TRANS, was analyzed in the positive analysis fitting direction relative to DMSO as the negative control and baseline of activity. Using a type of inducible reporter, measures of mRNA for gain-of-signal activity can be used to understand the reporter gene at the transcription factor-level as they relate to the gene THRA. Furthermore, this assay endpoint can be referred to as a primary readout, because this assay has produced multiple assay endpoints where this one serves a reporter gene function. To generalize the intended target to other relatable targets, this assay endpoint is annotated to the nuclear receptor intended target family, where the subfamily is non-steroidal.
Human liver HepG2 cells are transiently transfected with multiple reporter transcription units (MRTUs) in 6-well plates using FuGene 6 reagent (Roche; 3 ml FuGene/1 mg DNA). The MRTU constructs are regulated by a cis-regulating element (promoter). […] A major difference between the CIS and TRANS system is that in CIS activities of endogenous TFs are measured, whereas the TRANS assay evaluates changes in activities of exogenous, chimeric NR-Gal4 proteins. […] At the end of 24 hour incubation, total RNA was isolated using TriZol reagent (Invitrogen). The isolated RNA is then reverse-transcribed using oligo(dT) primer and Mo-MLV reverse transcriptase (Invitrogen) with DNAse I (Ambion) treatment for 30 min. The one-tenth of the produced cDNA was amplified by PCR using Taq DNA polymerase (Invitrogen) and two reporter sequence-specific primers. The PCR products were fluorescently labeled by primer extension with 6-arboxyfluorescein (6-FAM) 5'-labeled reporter sequence-specific primer (2 min at 95 C, 20 s at 68 C and 10 min at 72 C) and these products were digested with 5U of HpaI (New England Biolabs) for 2h at 37 C. The fragments were purified using Qiaquick PCR columns (Qiagen), analyzed on an ABI 3130xL genetic analyzer (Applied Biosystems) with peak positions identified by using a set of X-rhodamine (ROX)-labeled MapMarker1000 molecular weight standards (BioVentures). The raw capillary electrophoresis data was processed using Attagraph software (Attagene).

human Thyroid Receptor alpha (THRa1), THRA (gene 7067), sequence (P10827 whole entry, looked up): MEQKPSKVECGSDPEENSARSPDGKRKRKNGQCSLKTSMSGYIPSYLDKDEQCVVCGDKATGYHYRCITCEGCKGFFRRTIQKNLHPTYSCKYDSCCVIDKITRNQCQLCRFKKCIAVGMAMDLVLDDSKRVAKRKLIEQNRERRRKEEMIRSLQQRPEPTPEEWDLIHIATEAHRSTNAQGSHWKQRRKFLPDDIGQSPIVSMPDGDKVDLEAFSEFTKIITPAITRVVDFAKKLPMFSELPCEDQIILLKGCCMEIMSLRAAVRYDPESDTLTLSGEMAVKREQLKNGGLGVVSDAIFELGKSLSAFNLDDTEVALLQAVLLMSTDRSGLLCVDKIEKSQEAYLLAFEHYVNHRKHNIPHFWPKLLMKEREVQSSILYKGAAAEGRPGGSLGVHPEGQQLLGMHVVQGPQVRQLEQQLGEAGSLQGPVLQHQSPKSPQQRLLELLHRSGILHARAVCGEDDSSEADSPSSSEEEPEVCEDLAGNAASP

SMILES	outcome	AC50
CC(C)N(C(=O)SCC(Cl)=C(Cl)Cl)C(C)C	inactive	–
CCCCOC(=O)[C@@H](C)Oc1ccc(Oc2ccc(C#N)cc2F)cc1	inactive	–
COP(=O)(OC)SCn1c(=O)oc2cc(Cl)cnc21	inactive	–
O=C(O)c1cc(Oc2ccc(C(F)(F)F)cc2Cl)ccc1[N+](=O)[O-]	inactive	–
COP(=O)(OC)C(O)C(Cl)(Cl)Cl (centres undefined)	inactive	–
CN(C)[C@@H]1C(=O)C(C(N)=O)=C(O)[C@@]2(O)C(=O)C3=C(O)c4c(O)cccc4[C@@](C)(O)[C@H]3[C@H](O)[C@@H]12	inactive	–
O=[N+]([O-])c1cc(C(F)(F)F)c(Cl)c([N+](=O)[O-])c1Nc1ncc(C(F)(F)F)cc1Cl	inactive	–
CN(C)NC(=O)CCC(=O)O	inactive	–
N#CSCSC#N	inactive	–
CC(C)=CC1C(C(=O)OCN2C(=O)C3=C(CCCC3)C2=O)C1(C)C (centres undefined)	inactive	–
CCCOc1nn(C(=O)NS(=O)(=O)c2ccccc2C(=O)OC)c(=O)n1C	inactive	–
CCOP(=S)(OCC)Oc1ccc2c(C)c(Cl)c(=O)oc2c1	inactive	–
Nc1c(Cl)cc([N+](=O)[O-])cc1Cl	inactive	–
CCOP(=S)(OCC)Oc1cc(C)nc(C(C)C)n1	inactive	–
CC1=NNC(=O)N(/N=C/c2cccnc2)C1	inactive	–
CC(C)[C@H](C(=O)O[C@H](C#N)c1cccc(Oc2ccccc2)c1)c1ccc(Cl)cc1	inactive	–
CON=C(C(=O)OC)c1ccccc1CON=C(C)c1cccc(C(F)(F)F)c1	inactive	–
CCOP(=S)(Oc1cnc(C(C)(C)C)nc1)OC(C)C (centres undefined)	inactive	–
COP(=O)(NC(C)=O)SC (centres undefined)	inactive	–
CCOC(=O)CC(SP(=O)(OC)OC)C(=O)OCC (centres undefined)	inactive	–

SMILES	outcome	AC50
COc1ccc(C(=CC(=O)N2CCOCC2)c2ccc(Cl)cc2)cc1OC	inactive	–
C=C(C)[C@H]1Cc2c(ccc3c2O[C@@H]2COc4cc(OC)c(OC)cc4[C@@H]2C3=O)O1	–	0.24 µM (active)
CSc1nnc(C(C)(C)C)c(=O)n1N	inactive	–
C#CC(C)(C)NC(=O)c1cc(Cl)cc(Cl)c1	inactive	–
CCC(=NOC/C=C/Cl)C1=C(O)CC(C2CCOCC2)CC1=O (centres undefined)	inactive	–
C[N+]1(C)CCCCC1	inactive	–
CNc1cnn(-c2cccc(C(F)(F)F)c2)c(=O)c1Cl	inactive	–
O=c1ccc(=O)[nH][nH]1	inactive	–
Cc1nn(-c2cc(NS(C)(=O)=O)c(Cl)cc2Cl)c(=O)n1C(F)F	inactive	–
CN1COCN(Cc2cnc(Cl)s2)C1=N[N+](=O)[O-]	inactive	–
COc1cc(OC)nc(Sc2cccc(Cl)c2C(=O)O)n1	inactive	–
Cc1cc(C2CC2)nc(Nc2ccccc2)n1	–	64 µM (active)
CCOC(=O)COc1cc(-c2nn(C)c(OC(F)F)c2Cl)c(F)cc1Cl	inactive	–
CSC1=N[C@@](C)(c2ccccc2)C(=O)N1Nc1ccccc1	inactive	–
CCc1cccc(CC)c1N(COC)C(=O)CCl	inactive	–
CCCCOC(=O)c1ccccc1C(=O)O	inactive	–
CCOP(=S)(OCC)SCCSCC	inactive	–
CCOP(=S)(OCC)OC(Cl)C(Cl)(Cl)Cl (centres undefined)	inactive	–
FC(F)C(F)(F)OCC(Cn1cncn1)c1ccc(Cl)cc1Cl (centres undefined)	inactive	–
